Screening data deposited in PubChem BioAssay by Columbia University Molecular Screening Center.
IL1B NFkB inh = inhibitors of IL-1B driven NFkB p65 nuclear import, primary screen, imaging, HUVEC, IL-1B stimulus, high-content imaging; HUVEC IL-1B NFkB p65 nuclear translocation imaging; inhibition, % at 2 µM; actives 0.43% (n = 94,000);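 active means inhibition above about 30% together with a positive call from visual inspection of the well image, limit read from the data; inconclusive means inhibition above a set limit but visual check negative; inactive means inhibition not above a set limit, visual check negative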;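 further: nuclear over cytoplasmic p65 intensity ratio measured by imaging; 0% = IL-1B stimulated DMSO wells and 100% = unstimulated DMSO wells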
HUVEC tox IL1B = cytotoxicity in IL-1B stimulated HUVEC, primary screen, cytotoxicity control for IL-1B NFkB translocation project, imaging, Hoechst nuclear count, IL-1B stimulus | HUVEC cell count loss | cell count reduction, % at 2 µM | actives 0.41% (n = 94,000) | AID 845, 2007;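 active means cell count reduction more than 3 SD above the screen-wide mean, cut at about 70% in these data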;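 further: normalized per plate to untreated control cells as the no-loss baseline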
TNFa cytotox = cytotoxicity in TNFa-stimulated HUVEC, primary screen, cytotoxicity control for VCAM1 expression modulator project, imaging, Hoechst nuclei count; HUVEC TNFalpha-stimulated, Hoechst cell count; cell count reduction, % at 2 µM; actives 0.17% (n = 93,000);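 active means cell count reduction exceeding the screen mean by over 5 SD, scaled to untreated wells per plate, cut at about 78% in these data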;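 further: cells counted after 24 h of TNF alpha exposure following the 1 h pretreatment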
E-sel TNF inh = E-selectin induction blockers in HUVEC – imaging, immunofluorescence, high content, primary screen. HUVEC TNFa-induced E-selectin immunofluorescence. inhibition, % at 2 µM. actives 0.71% (n = 120,000). AID 1246, 2008;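 active means inhibition above the batch mean plus 3 SD, and confirmed as a hit on visual image review, cut at about 43% in these data; inconclusive means passes the inhibition cutoff but fails visual image review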;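 further: 0% = TNF-stimulated DMSO wells and 100% = unstimulated control wells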
VCAM1 TNFa inh = inhibitors of TNFa-induced VCAM1 expression, primary screen, imaging, HUVEC, TNFa stimulus, immunofluorescence. inhibition, % at 2 µM. HUVEC TNFa-induced VCAM-1 immunofluorescence, high-content imaging. actives 0.48% (n = 95,000). AID 802, 2007;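 active means inhibition above the batch mean plus 3 SD, with images confirmed as a hit by eye, cut at about 37% in these data; inconclusive means inhibition above that limit but hit not confirmed in images; inactive means inhibition not above that limit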;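 further: 0% = TNF-stimulated DMSO wells and 100% = unstimulated control wells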
NFkB transloc pot = enhancers of NFkB p65 translocation in HUVEC – imaging, IL-1B stimulus, high-content imaging, primary screen. HUVEC IL-1B NFkB p65 nuclear translocation imaging. activation, % at 2 µM. actives 0.3% (n = 94,000). AID 819, 2007;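 active means activation above 40%, about the mean plus 3 SD, also judged a hit on visual image review; inconclusive means activation above 40% but not a hit on visual review; inactive means activation not above 40% and no visual hit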;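 further: percent activation is computed from the nuclear over cytoplasmic p65 intensity ratio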
Active calls of the source: *; ? = inconclusive; . = no result shown. Rows were chosen to be rich in hits. Some 1.6% of all compounds tested hit in one or more screens of this group.

SMILES	IL1B NFkB inh	HUVEC tox IL1B	TNFa cytotox	E-sel TNF inh	VCAM1 TNFa inh	NFkB transloc pot
CCCCOC1(c2ccccc2)NC(=S)NN=C1c1ccccc1 (centres undefined)	-10.3	7.1	9.8	12.0	17.9	10.3
Cc1ccc(/C(O)=C2/C(=O)C(=O)OC2c2ccc(Cl)cc2)cc1 (centres undefined)	-6.1	4.7	5.8	7.8	0.0	6.1
Cc1cc(NC(=O)CSCC(=O)N(c2cccc(Cl)c2)C(C(=O)NC2CCCCC2)c2ccc(O)c(O)c2)no1 (centres undefined)	.	.	.	2.3	.	.
N#Cc1ccc(-c2cccnc2)nc1SCc1ccc(Cl)cc1Cl	-1.4	-21.3	-6.1	-22.5	4.1	1.4
COC(=O)c1cc2oc(C)cc2n1CC(=O)N1CCCc2ccccc21	-12.8	-3.6	-23.3	71.4*	0.4	12.8
CC(OC(=O)CCN1C(=O)c2cccc([N+](=O)[O-])c2C1=O)C(=O)Nc1cc(Cl)cc(Cl)c1 (centres undefined)	.	.	.	95.0*	.	.
CCS(=O)(=O)N1CCCC(C(=O)NCc2cccc(OC)c2)C1 (centres undefined)	-8.2	-47.3	11.3	53.1*	27.4	8.2
c1coc(CNc2nc3nonc3nc2NCc2ccco2)c1	51.5*	-47.9	-15.9	13.3	4.8	-51.5
CCC[n+]1cn(/C(C(=S)Nc2cccc(Cl)c2C)=C(/[O-])c2ccc(OC)c(OC)c2)c2ccccc21	.	.	.	8.5	.	.
CC(NC(=O)COc1ccccc1F)C1CC2CCC1C2 (centres undefined)	.	.	.	-20.9	.	.
Cc1cccc2cc(C#N)c(SCC(=O)N3CCC(C)CC3)nc12	10.4	17.4	7.0	6.7	-12.9	-10.4
Cn1c(=O)c2c(SCC(=O)N3CCCc4ccccc43)nc(CC(C)(C)C)nc2n(C)c1=O	-42.4	2.5	6.3	.	5.9	42.4*
C=CCNC(=O)COC(=O)c1cccnc1Nc1ccccc1F	.	.	.	2.4	.	.
O=C(O)Cn1cc(C(=O)C2CC2)c2ccccc21	-18.9	82.5*	-5.3	0.7	12.2	18.9
COc1cccc(-c2nc(CS(=O)(=O)CC(=O)NCCCOC(C)C)c(C)o2)c1	11.5	94.8*	-31.2	2.7	7.7	-11.5
Cc1cc(C)n(C(=O)c2ccc(NC(=O)C3COc4ccccc4O3)cc2)n1 (centres undefined)	-0.9	-18.7	85.4*	-10.8	98.0*	0.9
COc1cccc(C2=NN(C(=O)c3cccs3)C(O)(C(F)(F)F)C2)c1 (centres undefined)	.	.	.	-8.2	.	.
c1ccc(Oc2ccc(-c3ccnc4nc(N5CCN(c6ccccc6)CC5)nn34)cc2)cc1	-5.2	-1.9	-8.3	52.9*	29.7	5.2
CCOC(=O)c1c(C(F)(F)F)cc(-c2ccc(F)cc2)nc1C	.	.	.	-9.9	.	.
COc1cccc(C(=O)N(Cc2ccccc2)Cc2cc3cc4c(cc3[nH]c2=O)OCCO4)c1	8.8	-3.2	3.1	-5.1	-8.9	-8.8
S=c1[nH]nc(COc2ccc3c(c2)OCO3)n1-c1ccccc1	-11.6	-6.8	-7.9	-34.5	97.0*	11.6
Fc1ccc(-c2ccnc(=S)[nH]2)cc1	-9.8	5.3	-14.9	11.3	17.0	9.8
COC(=O)c1cc(OC)c(OCc2cc(C(=O)OC)oc2C)c(OC)c1	25.5	88.6*	-17.4	0.9	-53.0	-25.5
CCOc1cc(C(=O)NCc2ccc(-c3nc4ccccc4o3)cc2)cc(OCC)c1OCC	-10.3	25.8	.	66.4*	-26.5	8.7
N#CCCN1CCN(C2=NC(=O)/C(=C\c3cccs3)S2)CC1	.	.	.	1.0	.	.
SMILES	IL1B NFkB inh	HUVEC tox IL1B	TNFa cytotox	E-sel TNF inh	VCAM1 TNFa inh	NFkB transloc pot
O=C(OCn1ncc(Cl)c(Cl)c1=O)c1cccc(C(F)(F)F)c1	26.2	-28.4	-5.4	71.4*	24.1	-26.2
Cn1c(Cn2nnc3ccccc32)nnc1SCC(N)=O	9.3	-6.6	-31.3	.	4.4	-9.3
CCOC(=O)C1CCCN(Cc2cc(Br)ccc2OC)C1 (centres undefined)	.	.	.	-15.1	.	.
Cc1cccc(C)c1NC(=O)C[N+](C)(C)CC(O)COc1cccc2ccccc12 (centres undefined)	.	.	.	-11.5	.	.
Cc1cc(Cl)c(OCCCSc2nc(C)cc(=O)[nH]2)c(Br)c1	9.9	89.5*	-3.7	-8.0	-13.8	-9.9
CCc1[nH]nc2c1C(c1cccnc1)C(C#N)=C(N)O2 (centres undefined)	-43.3	-115.4	-2.6	9.3	11.5	43.3*
CCCOc1cccc(C2C(C(=O)c3ccco3)=C(O)C(=O)N2CCN(CC)CC)c1 (centres undefined)	-48.6	-26.4	-4.9	-4.3	7.1	48.6*
O=C(Cc1c[nH]c2ccccc12)NC1(C(=O)NC2CCCC2)CCCCC1	.	.	.	-0.8	.	.
CCN(CC)C(=O)CC(c1ccc(F)cc1)c1ccc(OC)cc1 (centres undefined)	.	.	.	0.5	.	.
COc1ccc(-c2nc(CNS(=O)(=O)c3ccc(OC)c(OC)c3)cs2)cc1	-35.1	-5.9	-37.6	58.2*	7.9	35.1
COc1ccc(C(C)=O)cc1CSC(=N)N	.	.	.	26.3	.	.
CCc1nnc(SCc2ccc(C(=O)OC)o2)n1N	3.6	-39.3	-14.2	6.7	5.3	-3.6
O=C(CSc1nc(-c2ccccc2)cs1)NCc1ccco1	50.4*	-16.4	-3.1	-19.9	2.5	-50.4
O=C(Nc1ccc2c(c1)oc1ccccc12)N1CCOCC1	17.0	71.1*	3.9	2.5	-13.6	-17.0
CC(NC(=O)c1ccccc1Cl)C(=O)O (centres undefined)	-66.6	4.9	-27.1	-3.6	-9.8	66.6*
COC(=O)C1=C(C)Nc2nnnn2C1c1cccnc1 (centres undefined)	34.1*	11.9	-6.2	-31.7	-3.9	-34.1
CNC(=S)N=Nc1c(O)[nH]c2ccc(C(C)C)cc12	.	.	.	67.6*	.	.
CCSc1nc(C)c(CC)c(C)c1C(N)=O	34.0*	-0.9	-15.3	6.8	12.7	-34.0
C#CCN1C(=O)C(O)(CC(=O)c2cccc(OC)c2)c2ccccc21 (centres undefined)	-11.2	-4.3	-12.9	85.2*	10.6	11.2
Nc1ncnc2nc(Sc3ccc(Cl)cc3)[nH]c12	34.1*	6.1	-9.9	2.2	8.1	-34.1
O=C(/C=C/c1ccccc1)N1CCC(Cc2ccccc2)CC1	-5.7	20.4	.	91.6*	-25.2	-7.1
Cc1cc(=O)n2nc(-c3ccccc3)sc2c1C#N	.	.	.	95.2*	.	.
CCCCCCOC(=O)/C=C/c1c(C)[nH]c(=O)[nH]c1=O	-7.1	-12.7	-2.8	74.0*	11.3	7.1
COc1ccc(CN2C(=O)c3ccccc3C(/C=N\OCc3ccc(F)cc3)C2=O)cc1 (centres undefined)	-2.4	-39.2	-13.6	-13.8	3.1	2.4
